# According to PubChem BioAssay AID504832 (National Center for Advancing Translational Sciences (NCATS), 2011):
# Several values for one entry are separate records, joined by “and”; a condition that tells them apart may be missing. Equal values may be shown once. Screen size: about 310,000 compounds; about 18,000 (5.8%) were called active. A call without a number means that no potency is given here. Inconclusive results (about 22%) are left out. The call rests on the fitted dose curve; in most records, active means well fitted inhibition curve with a large enough effect; inconclusive means small, poorly fitted or top-dose-only effect, or another doubt; inactive means no such curve, though single readings can be large or run the other way. Many of the other results were omitted from the sample, so actives are more common in it than they were. A structure can be active in one record and inactive in another.
# Assay: Primary qHTS for delayed death inhibitors of the malarial parasite plastid, 48 hour incubation
# Conditions: P. falciparum luciferase growth in erythrocytes; series mostly up to 28.7 µM
# Excerpt: The goal of this screen is to discover new antimalarial compounds that act by inhibiting the development of the apicoplast in the malarial parasite Plasmodium falciparum. The biochemical processes that make this organelle essential for erythrocytic stage parasites are not well understood. However, antibiotics such as azithromycin and tetracycline, which target the apicoplast translational machinery, have a potent antimalarial effect.
# We have developed a cell-based assay that measures parasite growth based on the expression of an integrated copy of a firefly luciferase reporter. To detect small molecules that cause this "delayed death" phenotype, erythrocytes infected with the luciferase-expressing parasites were incubated with compounds for either one or two generations, corresponding to 48 and 96 hours, respectively. Compounds that inhibit parasite growth in the second generation, but not the first, should be enriched in antimalarials that target the apicoplast. Growth inhibition is detected by a decrease in luciferase activity.
# Assay Provider: David Fidock and Eric Ekland, Columbia University
# Keywords: NIH Roadmap, MLPCN, MLI, MLSMR, qHTS, NCGC, qHTS, malaria, luciferase, viability
# Four microliters of culture medium (RPMI 1640 with 0.5% w/v Albumax (GIBCO), 24 mM sodium bicarbonate and 10 ug/mL gentamycin) were dispensed by a Multi-drop Combi into white solid 1536-well plates (Grenier) and 23 nL compound was added by a pin tool. Four microliters of infected erythrocytes (2% hematocrit, 0.1% parasitemia final concentration) in culture medium were dispensed and the plates incubated for 48 hours at 37 C in 5% CO2. Two microliters of luciferase detection reagent was added and luminescence was detected by a ViewLux (PerkinElmer) reader.
# Potency means the concentration at half of the fitted maximal effect.
row,Structure (SMILES),Potency
1,CC1CCN(C(=O)Cn2nnnc2CN2CCOCC2)CC1,inactive
2,Cc1cccc(NC(=O)NC2(C)CCS(=O)(=O)C2)c1 (stereo not given),inactive
3,Cc1cc(C)c2nc(N3CCC(C(=O)NCCN4CCOCC4)CC3)sc2c1,inactive
4,O=C(COC(=O)Cc1ccccc1F)NCCc1ccccc1,inactive
5,CCN(CC(=O)NCc1ccco1)S(=O)(=O)c1ccc(F)cc1,inactive
6,Cc1ccc(S(=O)(=O)CC(=O)Nc2sc(C)c(C)c2C(N)=O)cc1,inactive
7,CCN(CC(=O)Nc1ccccc1C(F)(F)F)C(=O)CSCc1c(C)noc1C,inactive
8,O=C(COC(=O)c1ccc(F)cc1)NCCCc1ccccc1,inactive
9,CSc1nc2ccc(C)cc2c(=O)n1-c1cccnc1,inactive
10,CCCCn1c(SCC(=O)N2CCOCC2)nc2c1c(=O)n(C)c(=O)n2C,inactive
11,CN(C)CCCO/N=C(\c1ccccc1)c1ccncc1,inactive
12,CCC(C(=O)OCCN(CC)CC)c1ccccc1 (stereo not given),inactive
13,CCN(CC(=O)Nc1ccccc1C(F)(F)F)C(=O)C1CCN(C(=O)Nc2ccccc2)CC1,11.7 µM (active)
14,Nc1c(C(=O)Nc2ccc3c(c2)OCCO3)nnn1Cc1ccccc1,inactive
15,CCOc1ncccc1C(=O)OCC(=O)Nc1cccc(S(=O)(=O)N2CCCCCC2)c1,inactive
16,COc1ccc(-n2nc(C(=O)NCC(=O)N3CCC(C(N)=O)CC3)c3ccccc3c2=O)cc1OC,inactive
17,CC(C)C(=O)NC(=S)Nc1ccccc1F,inactive
18,CCN1C(=NCCc2cccnc2)N[C@@H](c2ccccc2)[C@H](C(=O)OC)[C@H]1C,inactive
19,O=C(NCCN1CCN(C(=O)c2cccc([N+](=O)[O-])c2)CC1)C(=O)NCc1ccc(Cl)cc1,inactive
20,O=C1C(=O)N(CCCN2CCOCC2)C(c2ccc([N+](=O)[O-])cc2)/C1=C(\O)c1ccc2c(c1)OCCO2 (stereo not given),inactive
21,CCc1ccc(OCC2c3cc(OC)c(OC)cc3CCN2C(C)=O)cc1 (stereo not given),inactive
22,COc1ccc(-n2c(O)c(C=NCC(c3ccco3)N3CCCC3)c3ccccc3c2=O)cc1OC (stereo not given),9.28 µM (active)
23,O=C(/C=C/c1cccc([N+](=O)[O-])c1)OCC(=O)N1CCOCC1,inactive
24,CCCc1cc(=O)[nH]c2nnc(SCC(=O)Nc3nnc(SCC)s3)n12,inactive
25,COc1ccc(C(O)(C2CCCCC2)C(CN2CCCC2)c2ccccc2)cc1 (stereo not given),11.7 µM (active)
26,O=C(NCCS(=O)(=O)c1ccc(Br)cc1)c1ccccc1Cl,inactive
27,COc1ccccc1-c1sc2ccccc2c1-c1ccc(C(C)=O)cc1,inactive

row,Structure (SMILES),Potency
1,O=C(CN1C(=O)CC(c2ccccc2)=Nc2ccccc21)NC1CCCCC1,9.28 µM (active)
2,Cc1sc2ncnc(N3CCC(C(=O)Nc4nc5ccc(Cl)cc5s4)CC3)c2c1C,inactive
3,CC1CCN(C(=O)/C(=C\c2ccccc2F)NC(=O)c2ccccc2)CC1,inactive
4,COc1ccc(C(C)=O)cc1COc1ccc(Cl)c(C)c1,inactive
5,CCC(c1nnnn1Cc1ccco1)N(CCc1ccccc1)Cc1cc2cccc(C)c2[nH]c1=O (stereo not given),11.7 µM (active)
6,CC[C@]1(O)C[C@@H]2CN(CCc3c([nH]c4ccccc34)[C@@](C(=O)OC)(c3cc4c(cc3OC)N(C)[C@H]3[C@@](O)(C(=O)OC)[C@H](OC(C)=O)[C@]5(CC)C=CCN6CC[C@]43[C@@H]65)C2)C1,0.208 µM (active)
7,Cc1ccc(C(=O)COC(=O)CCN2C(=O)C3C4CCC(C4)C3C2=O)cc1C (stereo not given),inactive
8,CCN(CC)C(=O)N(CC)Cc1ccccc1,inactive
9,Cc1c(C(C)CCCO)oc(=O)c2c1Oc1c(C)c(C(C)C[C@@H](C)O)oc(=O)c1C2 (stereo not given in full),inactive
10,CC(C)C(=O)Nc1cccc(NC(=S)NC(=O)C(c2ccccc2)c2ccccc2)c1,11.7 µM (active)
11,CN1C(=O)C(CC(=O)Nc2ccccc2)S/C1=N/c1nccs1 (stereo not given),inactive
12,CCCOc1ccc(Cc2c(O)nc(N)[nH]c2=O)cc1C,inactive
13,Cc1ccc2c(c1)N(C(=O)CCC(=O)NCc1cccnc1)CCO2,inactive
14,CN1CCN(c2ccc(NC(=O)c3ccc4c(c3)[nH]c(=O)n4Cc3ccc(F)cc3)cc2)CC1,11.7 µM (active)
15,CCOc1ccccc1OCC(=O)Nc1ccccc1C(=O)NC1CC1,inactive
16,COc1ccc(N2CCN(S(=O)(=O)c3cc(Br)cnc3N)CC2)cc1,inactive
17,Brc1ccccc1C1Nc2cccc3cccc(c23)N1,13.1 µM (active)
18,CCCCCc1ccc(-c2ccc(OCC)cc2)nc1,inactive
19,O=C(Nc1cccc(-c2nnc(-c3ccccc3)o2)c1)C1CCCO1 (stereo not given),inactive
20,O=C1C=C(c2ccnc3cc(Cl)ccc23)C[C@@H](c2ccc3c(c2)OCO3)C1,7.38 µM (active)
21,COc1ccccc1C(=O)NCCC(=O)N(C)Cc1cccnc1,inactive
22,O=C(NCc1ccccc1Cl)C1CCN(S(=O)(=O)c2cccc3nonc23)CC1,inactive
23,O=C(N/N=C/c1ccccn1)c1cccnc1,inactive
24,CCOC(=O)c1nnn(-c2nonc2-n2cccc2)c1CN1CCC(C(=O)OCC)CC1,0.185 µM (active)
25,CCCCCCCCC(=O)NCCOc1ccccc1,inactive
26,O=C(O)c1ccc(NC(=O)c2ccc(COc3ccc(Cl)cc3)o2)cc1,inactive
27,Fc1ccccc1Cn1cnc(NC(=S)NCCc2ccccc2)n1,inactive

row,Structure (SMILES),Potency
1,COc1ccc(CNC(=O)c2ccc(Br)s2)cc1OC,inactive
2,Cc1cc(=O)oc2cc(OCC(=O)N3CCN(c4ccc(F)cc4)CC3)c(Cl)cc12,inactive
3,Cc1ccc2oc(C(=O)N3CCN(C)C[C@@H]3C(C)C)c(C)c2c1,inactive
4,O=C(NC1CCCCC1)n1c(=O)oc2cc(S(=O)(=O)N3CCCCC3)ccc21,inactive
5,O=C(NNC(=O)C1CCN(c2ncccn2)CC1)c1ccccc1,inactive
6,Cc1ccc(C(=O)N/C(=C/c2cccs2)C(=O)N2CCCCC2)cc1,inactive
7,COC(=O)c1ccc(/C=N/NC(=O)C(=O)N2CCCCCC2)cc1,inactive
8,O=C(Nc1cc(-c2nc3ncccc3o2)ccc1Cl)c1ccco1,inactive
9,CC(C)=CCCC1(C)C=Cc2c(ccc3c2[nH]c2cc(O)c(C)cc23)O1 (stereo not given),9.28 µM (active)
10,CSc1ccc(NC(=O)/C=C/C(=O)O)cc1,inactive
11,Cc1ccc(S(=O)(=O)NCCCn2ccnc2)cc1C(=O)NC(C)C,inactive
12,COc1cc(C(=O)Nn2c(CC(C)C)nc3ccccc3c2=O)cc(OC)c1OC,inactive
13,CCCCN(C(=O)C1CCC1)c1c(N)n(Cc2ccccc2)c(=O)[nH]c1=O,inactive
14,C/C(=C\c1ccco1)C1Nc2cccc3cccc(c23)N1,inactive
15,COc1ccc(CN2CCCC(C(=O)N3CCCCC3)C2)cc1 (stereo not given),inactive
16,Cc1ccc2nc(C)c3c(c2c1)N(c1ccccc1)CC3,5.86 µM (active)
17,Cc1cc(C(=O)N/N=C/c2ccccn2)c2ccccc2n1,inactive
18,CCN(CC)CCOc1ccc2c(c1)C(=NNC(=O)c1ccccn1)c1cc(OCCN(CC)CC)ccc1-2,0.37 µM (active)
19,CCOC(=O)C1=C(C)NC(=S)NC1c1cccs1 (stereo not given),inactive
20,CCC(c1nnnn1Cc1ccccc1)N(Cc1cc2cc(OC)ccc2[nH]c1=O)CC1CCCO1 (stereo not given),5.86 µM (active)
21,CC(CN1CCCCC1)c1ccccc1 (stereo not given),inactive
22,CCN(CC)CCCN=Cc1c(O)n(-c2ccc(C)cc2)c(=O)c2ccccc12,inactive
23,O=C(Cc1ncc(C(F)(F)F)cc1Cl)Nc1cccc(Br)c1,inactive
24,O=C(COC(=O)c1ncc(Cl)c(Cl)c1Cl)NCc1ccccc1,inactive
25,Cc1ccn2c(=O)nc(SCC(=O)NCc3ccc(F)cc3)nc2c1,inactive
26,c1ccc2cc(CCCc3cc4ccccc4cn3)ncc2c1,inactive
27,Cc1sc2ncnc(N3CCC(C(=O)Nc4ccc(F)cc4Cl)CC3)c2c1C,11.7 µM (active)

row,Structure (SMILES),Potency
1,COc1cc(OC)nc(NC(=O)CCl)n1,inactive
2,CN(CC(=O)Nc1c(Cl)cccc1Cl)C(=O)CNC(=O)C1CCCCC1,inactive
3,Cc1ccccc1NC(=O)Cn1cc(C(=O)C2CC2)c2ccccc21,inactive
4,O=C(/C=C/c1cccc([N+](=O)[O-])c1)N1CCN(Cc2ccccc2)CC1,inactive
5,CC(=O)Oc1ccc(N(C(C)=O)S(=O)(=O)c2ccc3ccccc3c2)cc1Br,inactive
6,c1ccc(-c2nnc(N3CCOCC3)c3ccccc23)cc1,inactive
7,O=C(NCc1ccccn1)Nc1ccc(F)cc1,inactive
8,CC(=O)c1cc(-c2ccccc2)n(CC(=O)NC2CCCCC2)c1C,inactive
9,O=C(Nc1ccncc1)c1c(F)cccc1F,inactive
10,Cc1ccc(CNC(=O)Cn2cnc(S(=O)(=O)N3CCCCC3)c2)o1,inactive
11,COc1ccccc1N1CC(C(=O)NCCN2C(=O)S/C(=C\c3cccnc3)C2=O)CC1=O (stereo not given),inactive
12,N#Cc1ccc(OCC(=O)NC(=O)NC2CCS(=O)(=O)C2)cc1 (stereo not given),inactive
13,COc1ccc(C(=O)COC(=O)Cn2cnc3c2c(=O)n(C)c(=O)n3C)c(OC)c1,inactive
14,Cc1ccnc(N2CCCC(C(=O)Nc3cc(F)ccc3C)C2)n1 (stereo not given),inactive
15,COc1ccc2c(C(=O)c3ccc(C)cc3)n(CCC(N)=O)[n+]([O-])c2c1,inactive
16,Cc1ccc(S(=O)(=O)N2CCN=C2SCc2c(F)cccc2Cl)cc1,inactive
17,O=C(Nc1ccccc1N1CCOCC1)c1ccc(OCc2cscn2)cc1,inactive
18,O=C(CC1SC(=Nc2ccccc2)N(Cc2ccccn2)C1=O)Nc1cccc(Cl)c1 (stereo not given),6.57 µM (active)
19,CN(Cc1ccccc1)C(=O)c1ccc(COc2ccccc2)cc1,inactive
20,CN(C(=O)CN(CCO)CC(=O)N(C)C(C)(C)Cc1ccccc1)C(C)(C)Cc1ccccc1,inactive and 9.28 µM (active)
21,CCOC(=O)N1CCN(C(=O)c2cn(C)c3ccc(S(=O)(=O)N4CCCC4)cc3c2=O)CC1,inactive
22,CC(C)COC(=O)n1c(=O)oc2ccc(S(=O)(=O)N3CCCCC3)cc21,10.4 µM (active)
23,O=C(CCNS(=O)(=O)c1ccccc1C(F)(F)F)Nc1ccncc1,inactive
24,Brc1ccc(CN2CC[C@H]3C=CCc4cccc(c43)C2)cc1,3.29 µM (active)
